Where “and” joins values, the source holds several entries; their conditions need not be identical. Equal entries are not always repeated. Where two headings read alike, the source gives them in different places.
Assays:
[1] = tested on: PIKFYVE; conditions: concentration: 1 μM, replicates: in singlicate, n = 1
[2] = tested on: PIM1; conditions: concentration: 1 μM, replicates: in singlicate, n = 1
[3] = tested on: PIM2; conditions: concentration: 1 μM, replicates: in singlicate; n = 1
[4] = tested on: PIM3; conditions: concentration: 1 μM, replicates: in singlicate, n = 1
[5] = tested on: PIP5K1A; conditions: concentration: 1 μM, replicates: in singlicate, n = 1
[6] = tested on: PIP5K1C; conditions: concentration: 1 μM, replicates: in singlicate, n = 1
[7] = tested on: PIP5K2B; conditions: concentration: 1 μM, replicates: in singlicate, n = 1
[8] = tested on: T1, PIP5K2C; conditions: concentration: 1 μM, replicates: in singlicate, n = 1
T1 construct: gene PIP4K2C

[9] = tested on: T2, PKAC-alpha; conditions: concentration: 1 μM, replicates: in singlicate, n = 1
T2 construct: gene PRKACA

[10] = tested on: T3, PKAC-beta; conditions: concentration: 1 μM, replicates: in singlicate, n = 1
T3 construct: gene PRKACB
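Also: KINOMEscan kinase panel screen.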

Row | Compound | %Inh [1] [%] | %Inh [2] [%] | %Inh [3] [%] | %Inh [4] [%] | %Inh [5] [%] | %Inh [6] [%] | %Inh [7] [%] | %Inh [8] [%] | %Inh [9] [%] | %Inh [10] [%] | %Inh ([1]; 1 µM) | %Inh ([2]; 1 µM) | %Inh ([4]; 1 µM) | %Inh ([5]; 1 µM) | %Inh ([6]; 1 µM) | %Inh ([7]; 1 µM) | %Inh ([8]; 1 µM) | %Inh ([9]; 1 µM) | %Inh ([10]; 1 µM)
1 | O=c1cc(N2CCOCC2)nc2n(Cc3cccc(F)c3)ccn12 [GSK2297430] | 0 | 11 | 0 | 0 | 0 | 21 | 21 | 0 | 12 | 12 |  |  |  |  |  |  |  |  | 
2 | Cc1c2ccc(N(C)c3ccnc(Nc4cccc(S(N)(=O)=O)c4)n3)cc2nn1Cc1ccccc1.Cl.Cl [GW787226] | 0 | 0 | 0 | 0 | 0 | 0 | 0 | 0 | 17 | 4 |  |  |  |  |  |  |  |  | 
3 | CCc1ccnc(/C=C/c2n[nH]c3cc(Sc4ccccc4C(=O)NC)ccc23)c1 | 0 | 0 | 0 | 0 | 5 | 0 | 27 | 0 | 0 | 0 |  |  |  |  |  |  |  |  | 
4 | Cl.Cl.Cl.Fc1ccc(-c2ncn(C3CCNCC3)c2-c2ccnc(Nc3ccccc3)n2)cc1 [SB-238039] |  |  | 0 |  |  |  |  |  |  |  | 5% and 24% | 15% and 2% | 19% and 0% | 46% and 0% | 25% and 0% | 24% and 0% | 48% and 41% | 64% and 46% | 73% and 65%
5 | CNc1ncnc2[nH]ncc12 [SKF-18355] | 11 | 0 | 8 | 0 | 22 | 0 | 0 | 0 | 31 | 16 |  |  |  |  |  |  |  |  | 
6 | [2H]C([2H])(c1cccc(C(F)(F)F)c1C)n1ccn2c(=O)nc(N3CCOCC3)cc12 [GSK2336394] | 0 | 0 | 0 | 0 | 0 | 31 | 4 | 0 | 0 | 12 |  |  |  |  |  |  |  |  | 
7 | Cc1nnc(-c2ccc(C)c(-c3ccc(C(=O)Nc4ccc(NS(C)(=O)=O)cc4)cc3)c2)o1 [GW702865] | 4 | 0 | 0 | 0 | 52 | 26 | 17 | 18 | 0 | 0 |  |  |  |  |  |  |  |  | 
8 | Fc1ccc(-c2ncn(CCCN3CCOCC3)c2-c2cccnc2)cc1 [SB-211743] | 0 | 12 | 2 | 0 | 5 | 0 | 5 | 0 | 0 | 25 |  |  |  |  |  |  |  |  | 
9 | CCn1cnc2c(N)ncnc21 [GW345098] | 0 | 0 | 0 | 0 | 0 | 0 | 0 | 0 | 8 | 14 |  |  |  |  |  |  |  |  | 
10 | Cc1ccc(NC(=O)c2ccnc(N3CCN(C)CC3)c2)cc1-c1ccc(C(=O)NCC2CC2)cc1 [GW775604] | 0 | 0 | 0 | 4 | 0 | 0 | 0 | 0 | 0 | 0 |  |  |  |  |  |  |  |  | 
11 | NS(=O)(=O)c1cccc(-c2ccc3ncc(N4CCOCC4)nc3c2)c1 [GSK1535721] | 11 | 14 | 0 | 0 | 0 | 48 | 11 | 75 | 0 | 0 |  |  |  |  |  |  |  |  | 
12 | Cl.Nc1ncnc2occ(-c3ccc(NC(=O)Nc4cc(C(F)(F)F)ccc4F)cc3)c12 [SB-707548] | 25 | 23 | 0 | 0 | 28 | 57 | 36 | 45 | 9 | 0 |  |  |  |  |  |  |  |  | 
13 | Cn1ccc2ncnc(Oc3ccc(NC(=O)Nc4ccncc4)c(Cl)c3)c21 | 8 | 0 | 13 | 1 | 24 | 5 | 11 | 0 | 1 | 2 |  |  |  |  |  |  |  |  | 
14 | CN(C1=C(c2ccccc2)C(=O)NC1=O)c1ccccc1 [SB-334860] | 10 | 19 | 0 | 0 | 8 | 37 | 7 | 10 | 4 | 0 |  |  |  |  |  |  |  |  | 
15 | O=C(NCCNc1ccnc(Nc2ccc(F)cc2)n1)Nc1ccccc1F [GSK1379880] | 0 | 0 | 0 | 0 | 0 | 24 | 0 | 38 | 8 | 0 |  |  |  |  |  |  |  |  | 

— PMC5540273 (PLoS ONE, 2017)
